AC50 and outcome data for seven compounds are collected here from PubChem BioAssay (EPA / NIEHS).

A short description of assay [1]: CCTE_Simmons_MITO_basal_resp_rate: CCTE's HepG2 Seahorse XF Respirometric Screening Assay at Basal Respiratory State, Simmons Lab (AID 2284001). To be noted: actives raise or lower the signal. Put shortly:
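HepG2 respirometry; 7-pt titration 125 nM–100 uM final; kinetic OCR at 6 min intervals for 72 min; n=3 biological, technical singles; DMSO baseline, gain or loss fit; fenpyroximate (decrease) and 2,4-DNP (increase) controls.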

Assay [2] can be described thus: CCTE_Simmons_MITO_max_resp_rate: CCTE's HepG2 Seahorse XF Respirometric Screening Assay at Maximal Respiratory State [uncoupled], Simmons Lab (AID 2284002). To be noted: actives raise or lower the signal. Put shortly: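 Maximal (FCCP-uncoupled) respiration rate in HepG2, from Seahorse kinetic OCR over 72 min at 6 min cycles. Compounds at 125 nM–100 uM final, 7 points, three biological replicates; both directions fit relative to DMSO.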

A short description of assay [3]: CCTE_Simmons_MITO_inhib_resp_rate: CCTE's HepG2 Seahorse XF Respirometric Screening Assay at Inhibited Respiratory State [full ETC block], Simmons Lab (AID 2284006). To be noted: actives raise or lower the signal. Put shortly: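 Compound injected onto HepG2 cells (125 nM–100 uM final, 7 points); FCCP then rotenone/antimycin A added. Oxygen consumption read every 6 min (3 min mix, 3 min measure) for 72 min. Inhibited-state OCR fitted against DMSO.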

The nature of assay [4]: CCTE_Simmons_MITO_viability: CellTiter-Glo Viability Assessment for CCTE's HepG2 Seahorse XF Respirometric Screening Assay [post-hoc], Simmons Lab (AID 2284007; active = hit-call score of the fitted dose curve at least 0.9, where 1 is the maximum;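 for AC50: cells exposed to chemical for 90 min before the ATP read; actives lower ATP signal relative to DMSO baseline meaning reduced viability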). Put shortly: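 After the Seahorse oxygen-consumption sequence (basal, FCCP, rotenone/antimycin A; 72 min total), HepG2 viability was scored as ATP content by bioluminescence. Chemicals ran at seven concentrations up to 100 uM final for 90 min.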
Background: ATP-based viability assays read luminescence as a measure of living cells.

Assay [5] in a line: CCTE_Shafer_MEA_acute_spike_number: CCTE's Neural Acute Assay for Total Number of Spikes, Shafer Lab (AID 2284008).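 For AC50: curve fitted for decrease in spike count so AC50 reflects inhibitors.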 Put shortly: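 Total spike count from 40 min recordings before and during compound exposure (0.03-40 uM), given as per-well percent change. Cortical cultures from rat, DIV 13 or 15, 37 C; adaptive detection threshold 8x rms noise.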
Assay [6] can be described thus: CCTE_Shafer_MEA_acute_firing_rate_mean: CCTE's Neural Acute Assay for Mean Firing Rate, Shafer Lab (AID 2284009).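 Note: analyzed for loss of signal so actives lower firing rate relative to DMSO.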 Put shortly: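 Percent change in well-mean firing rate was derived from extracellular spikes detected at 8x rms noise (300-5000 Hz band-pass) before and after a 40-min compound exposure. Cultures were primary rat cortical neurons, tested at 0.03-40 uM.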

A short description of assay [7]: CCTE_Harrill_HTTr_Viability_MCF7: CCTE's 6-hour Cell Viability Assessment for the High-Throughput Transcriptomics (HTTr) Platform, in MCF-7 cells cultured in DMEM + 10% fetal bovine serum, Harrill Lab (AID 2284010). Put shortly:
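Cells were dosed with chemicals in an eight-point dilution series, imaged 6 hours later for propidium iodide uptake, and the endpoint was analyzed by bidirectional fitting against DMSO as negative control.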

Assay [8] in a line: CCTE_Harrill_HTTr_CellCount_MCF7: CCTE's Cell Proliferation Assessment for the High-Throughput Transcriptomics (HTTr) Platform, Harrill Lab (AID 2284012; active = hit-call score of the fitted dose curve at least 0.9, where 1 is the maximum;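 note: cells exposed to compound for six hours; intended direction is loss of nuclei count meaning fewer cells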). Put shortly: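 Chemicals in eight-point dilution series are added to MCF-7 cells for six hours, nuclei are stained with Hoechst and imaged, and per-well nuclei counts are fitted in both directions relative to DMSO controls.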

Assay [9] can be described thus: CCTE_Shafer_MEA_acute_burst_number: CCTE's Neural Acute Assay for Single-Electrode Bursts, Shafer Lab (AID 2284013). Put shortly: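 Spontaneous network activity of primary rat cortical neurons was recorded extracellularly on microelectrode arrays at 37 C, with 40-min periods before and during exposure to 0.03-40 uM compound on DIV 13 or 15.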
Assay [10] is described as follows: CCTE_Shafer_MEA_acute_burst_duration_mean: CCTE's Neural Acute Assay for Mean Burst Duration, Shafer Lab (AID 2284014).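 Note: hits are decreases in mean burst duration relative to DMSO controls.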 Put shortly:
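Read-out is the per-well percent change in mean burst duration (first to last spike within a single-electrode burst) between 40-min recordings before and after compound. Cultures were primary rat cortical neurons on MEAs, dosed at 0.03-40 uM on DIV 13 or 15.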

Assay [11] is described as follows: CCTE_Shafer_MEA_acute_per_burst_spike_number_mean: CCTE's Neural Acute Assay for Average Number of Spikes Per Burst, Shafer Lab (AID 2284015).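 Note: hits are decreases in mean spikes per burst versus baseline.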 Put shortly: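 We recorded spontaneous network firing of rat cortical neurons for 40 min before and 40 min during exposure to compound at 0.03-40 uM, at 37 C. Spikes were detected adaptively at 8x rms noise, and the change in average spikes per burst was fitted against DMSO.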

Assay [12] can be described thus: CCTE_Shafer_MEA_acute_interburst_interval_mean: CCTE's Neural Acute Assay for Mean Interburst Interval, Shafer Lab (AID 2284016).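 Note: percent change of mean interburst interval versus each well's own pre-dose baseline; curves fitted for decrease in interburst interval relative to DMSO.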 Put shortly: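 MEA recording of spontaneous network bursting in primary rat cortical cultures; mean interburst interval was compared before and after a 40-min compound exposure (0.03-40 uM) and expressed as percent change, relative to DMSO.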

Assay [13] is described as follows: CCTE_Shafer_MEA_acute_burst_percentage_mean: CCTE's Neural Acute Assay for Percentage of Spikes in a Burst, Shafer Lab (AID 2284017).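 For AC50: curve fitted for loss of signal so potency reflects decreased burst percentage.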 Put shortly:
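Compounds were tested at 0.03-40 uM on primary rat cortical neuron networks grown over microelectrodes, with at least three wells per compound. Spontaneous firing was recorded for 40 min before and 40 min after dosing, and the change in burst percentage was computed per well.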

Assay [14] in a line: CCTE_Shafer_MEA_acute_burst_percentage_std: CCTE's Neural Acute Assay for Standard Deviation of Burst Percentage, Shafer Lab (AID 2284018).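 Note: fitted in the negative direction so actives lower burst percentage SD.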 Put shortly:
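Value is percent change from baseline in the across-electrode SD of spikes-in-bursts percentage, wells with >/= 10 active electrodes. Acute 40-min exposure to 0.03-40 uM on DIV 13 or 15 rat cortical cultures, recorded at 37 C after 40-min baseline.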

Assay [15] is described as follows: CCTE_Shafer_MEA_acute_per_network_burst_spike_number_mean: CCTE's Neural Acute Assay for Average Number of Spikes in a Network Burst, Shafer Lab (AID 2284019).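 For AC50: curve fitted for loss of signal so actives reduce spikes per network burst.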 Put shortly: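 Read-out is mean spike count per network burst, taken as percent change between a 40-min pre-exposure and a 40-min post-exposure recording per well. Rat primary cortical neurons on MEAs at 37 C, DIV 13 or 15; compounds at 0.03-40 uM.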

For assay [16], the target named is Nucleoli Translocation, AR (gene 367) (UniProt P10275). The assay can be described thus: UPITT_HCI_U2OS_AR_TIF2_Nucleoli_Antagonist: University of Pittsburgh U2OS Androgen Receptor-Transcriptional Intermediary Factor 2 (AR-TIF2) Antagonism High Content Imaging Assay for Nucleoli Translocation (AID 2283997; active = hit-call score of the fitted dose curve at least 0.9, where 1 is the maximum). Put shortly: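 Measured quantity was AR-RFP fluorescence localized to nucleoli in engineered U2OS cells also bearing TIF2-GFP, acquired on automated high-content imagers. Primary testing used 20 uM compound; actives were confirmed in triplicate wells.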

The target is the same in assay [17]. The assay can be described thus: UPITT_HCI_U2OS_AR_TIF2_Nucleoli_Agonist: University of Pittsburgh U2OS Androgen Receptor-Transcriptional Intermediary Factor 2 (AR-TIF2) Agonism High Content Imaging Assay for Nucleoli Translocation (AID 2283998; active = hit-call score of the fitted dose curve at least 0.9, where 1 is the maximum). Put shortly:
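Nucleolar translocation of AR-RFP, with TIF2-GFP coexpressed in human osteosarcoma U2OS, imaged by high-content fluorescence. Compounds tested singly at 20 uM final, confirmed in triplicate, then titrated 0.195–50 uM final; gain-of-signal relative to DMSO.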

In assay [18] the target is Ratio of Nucleoli Translocation and Cytoplasm, AR (gene 367) (UniProt P10275). The assay can be described thus: UPITT_HCI_U2OS_AR_TIF2_Nucleoli_Cytoplasm_Ratio_Antagonist: University of Pittsburgh U2OS Androgen Receptor-Transcriptional Intermediary Factor 2 (AR-TIF2) Antagonism High Content Imaging Assay for Ratio of Nucleoli Translocation and Cytoplasm (AID 2283999; active = hit-call score of the fitted dose curve at least 0.9, where 1 is the maximum;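 note: antagonists lower the DHT-driven ratio of nucleolar to cytoplasmic red signal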). Put shortly: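 Human osteosarcoma U2OS line, AR fused to RFP, coactivator TIF2 fused to GFP. Cpds 20 uM final, 0.2% DMSO (screen); 0.195–50 uM final, 0.5% DMSO (CRC). Endpoint: nucleoli/cytoplasm red signal ratio, DHT as baseline, loss-of-signal antagonist mode.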

For assay [19] the target is unchanged. The assay can be described thus: UPITT_HCI_U2OS_AR_TIF2_Nucleoli_Cytoplasm_Ratio_Agonist: University of Pittsburgh U2OS Androgen Receptor-Transcriptional Intermediary Factor 2 (AR-TIF2) Agonism High Content Imaging Assay for Ratio of Nucleoli Translocation and Cytoplasm (AID 2284000; active = hit-call score of the fitted dose curve at least 0.9, where 1 is the maximum;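 note: hits raise the red nucleolar to cytoplasm ratio above vehicle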). Put shortly:
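Read-out first: nucleolar-to-cytoplasm ratio of red (AR-RFP) signal, quantified by high-content imaging in U2OS cells co-expressing TIF2-GFP. Activity is scored as signal increase over DMSO. Single-point screening used 20 uM final (0.2% DMSO).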

Assay [20] is described as follows: CCTE_Harrill_HTTr_Apoptosis_MCF7: CCTE's 6-hour Apoptosis Assessment for the High-Throughput Transcriptomics (HTTr) Platform, in MCF-7 cells cultured in DMEM + 10% fetal bovine serum, Harrill Lab (AID 2284011). Put shortly: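 High-content imaging of CellEvent Caspase 3/7 Green signal follows a six-hour exposure, with eight concentrations per chemical. MCF-7 cells grown in DMEM plus 10% fetal bovine serum; activity fitted in both directions against DMSO.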

Values joined by “and” are separate entries in the source; they are usually repeats but may differ in a detail not shown here. Equal values may be shown once. Records with an inconclusive call do not appear. The source holds several records for some structures; these can differ, active in one and inactive in another. Active and inactive are the calls of the source. Rule for the calls, unless noted: active = hit-call score of the fitted dose curve at least 0.9, where 1 is the maximum; inactive = score below 0.9.

Sequence of Nucleoli Translocation, AR (gene 367) (P10275 whole entry, looked up): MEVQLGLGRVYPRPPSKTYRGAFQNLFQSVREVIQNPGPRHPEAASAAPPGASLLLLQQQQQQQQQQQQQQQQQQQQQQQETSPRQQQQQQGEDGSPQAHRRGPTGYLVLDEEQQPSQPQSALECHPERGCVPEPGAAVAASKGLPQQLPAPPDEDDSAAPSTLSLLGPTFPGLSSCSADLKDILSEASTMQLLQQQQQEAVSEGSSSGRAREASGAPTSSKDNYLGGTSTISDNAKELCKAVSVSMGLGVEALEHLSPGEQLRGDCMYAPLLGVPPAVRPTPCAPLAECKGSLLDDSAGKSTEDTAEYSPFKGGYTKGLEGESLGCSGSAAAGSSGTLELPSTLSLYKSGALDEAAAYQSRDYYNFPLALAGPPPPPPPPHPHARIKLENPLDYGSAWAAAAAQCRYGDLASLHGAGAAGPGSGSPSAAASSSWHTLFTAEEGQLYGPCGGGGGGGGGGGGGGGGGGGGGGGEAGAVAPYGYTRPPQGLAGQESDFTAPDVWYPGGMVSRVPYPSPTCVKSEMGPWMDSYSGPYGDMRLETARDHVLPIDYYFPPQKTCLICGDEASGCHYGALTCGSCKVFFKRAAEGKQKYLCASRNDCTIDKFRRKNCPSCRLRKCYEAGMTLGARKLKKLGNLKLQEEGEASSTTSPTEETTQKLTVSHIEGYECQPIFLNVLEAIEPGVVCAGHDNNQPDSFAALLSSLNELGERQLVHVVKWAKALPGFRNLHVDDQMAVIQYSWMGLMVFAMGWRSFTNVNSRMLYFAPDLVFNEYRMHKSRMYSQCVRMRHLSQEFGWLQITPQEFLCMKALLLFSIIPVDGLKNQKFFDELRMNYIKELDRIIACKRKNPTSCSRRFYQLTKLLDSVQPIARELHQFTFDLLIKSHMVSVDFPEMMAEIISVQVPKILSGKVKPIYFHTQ
Sequence of Ratio of Nucleoli Translocation and Cytoplasm, AR (gene 367) (P10275 whole entry, looked up, the tested form may be a part): as the sequence (P10275 whole entry, looked up) above

With `O=[N+]([O-])c1cc(C(F)(F)F)c(Cl)c([N+](=O)[O-])c1Nc1ncc(C(F)(F)F)cc1Cl`, the AC50 (in general, the concentration at which the activity in the assay is half-maximal) was 14.2 µM (active) in assay [1]; 351 nM (active) in [5]; 350 nM (active) in assay [6]; 21.5 µM (active) in assay [7]; 0.322 µM (active) in assay [9]; 1.59 µM (active) in assay [10]. For the same compound, the AC50 in assay [11] is 468 nM (active); in assay [12] it was 1.14 µM (active); in assay [13] it was 678 nM (active); in assay [15] it was 0.321 µM (active). Besides, the call in assay [2], in assay [3], in assay [4], in assay [8] and in assay [14] was inactive.
For the compound `Nc1c(Cl)cc([N+](=O)[O-])cc1Cl`, the AC50 in [16] was 41.7 µM (active); in assay [12], 30.2 µM (active); in assay [13], 20000 nM (active); in assay [14], 26.9 µM (active). Moreover, the result in [17], in [18], in assay [19], in assay [5], in assay [6] and in assay [7] was inactive. In addition, the outcome in assay [20], in assay [8], in assay [9], in assay [10], in [11] and in assay [15] was inactive.
As for `CC(C)N(C(=O)SCC(Cl)=C(Cl)Cl)C(C)C`, the outcome in assay [1], in [2], in assay [3], in [4], in assay [7] and in assay [9] was inactive. The outcome in assay [10], in assay [12] and in assay [15] was inactive. Further, the AC50 is 8.85 µM (active) and 5.81 µM (active) in assay [5]; 8.79 µM (active) and 5.81 µM (active) in [6]; 20 µM (active) and 8.68 µM (active) in [11]; 11.9 µM (active) in assay [12]; 20 µM (active) and 15 µM (active) in assay [13]; 20 µM (active) and 7.81 µM (active) in assay [14]. In addition, the AC50 in [15] was 5.79 µM (active).
Take `Cc1nn(-c2cc(NS(C)(=O)=O)c(Cl)cc2Cl)c(=O)n1C(F)F`: the result in assay [16], in assay [17], in assay [18], in assay [19], in [7] and in assay [20] was inactive. In assay [8], the result was inactive.
As for `CCC(CC)Nc1c([N+](=O)[O-])cc(C)c(C)c1[N+](=O)[O-]`, the values for the AC50 in assay [1] and in [2] were 24.8 µM (active) and 29.8 µM (active), respectively. In addition, the outcome in assay [3], in [4], in assay [7] and in assay [20] was inactive.
With `COP(=O)(OC)OC(Br)C(Cl)(Cl)Br` (stereo not given), the AC50 in [16] is 13.6 µM (active); in assay [17], 79 µM (active); in assay [19], 77.9 µM (active); in assay [4], 50 µM (active). The outcome in assay [18], in assay [1], in assay [2], in assay [3], in assay [7] and in assay [8] was inactive.
Turning to `FC(F)C(F)(F)OCC(Cn1cncn1)c1ccc(Cl)cc1Cl` (stereo not given), the AC50 was 12.8 µM (active) in [1]; 22.5 µM (active) in assay [2]; 16.9 µM (active) in assay [4]; 5940 nM (active) in assay [5]; 5920 nM (active) in assay [6]. Also, the compound was called inactive in assay [3], in [7], in assay [8], in [9], in assay [10] and in assay [11]. In addition, the compound was called inactive in assay [12], in assay [13], in [14] and in [15].
